Assays:
Experiment in all cases: DAPPL (digital affinity profiling via proximity ligation, sequencing); 10 mM Tris-HCl pH 7.5, 50 mM NaCl, 1 mM DTT, 4% glycerol, room temperature, 30 min; GST-TFs on glutathione beads, 16-mer random dsDNA library, 0.1% formaldehyde crosslink after washing; high values mean tight binding
FEV = molecular target: T1, FEV (Homo sapiens, UniProt Q99581 1-238); conditions: protein: recombinant; tags: N-terminal GST; dsDNA, one strand shown
T1 sequence: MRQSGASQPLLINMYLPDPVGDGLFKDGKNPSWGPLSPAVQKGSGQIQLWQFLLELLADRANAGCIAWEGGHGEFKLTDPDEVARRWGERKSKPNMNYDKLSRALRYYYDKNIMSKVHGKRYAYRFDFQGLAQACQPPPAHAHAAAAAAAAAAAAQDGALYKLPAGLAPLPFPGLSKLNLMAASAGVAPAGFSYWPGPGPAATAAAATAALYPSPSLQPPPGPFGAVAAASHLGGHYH
How it was run: (§1)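 Each value of binding signal is a hexamer's read frequency for a factor divided by the same hexamer's frequency in the tag-only sample. Barcoded, bead-captured GST fusions of human transcription factors made in yeast were pooled with that sample and incubated with 200 nmole of a random double-stranded 16-mer DNA library in Tris/NaCl/DTT/glycerol buffer at room temperature for 30 min. Washing, 0.1% formaldehyde crosslinking, proximity ligation, PCR and Illumina NextSeq500 sequencing followed.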

ETV5 = ETV5 (Homo sapiens, UniProt P41161 1-510); conditions: protein: recombinant; tags: N-terminal GST; dsDNA, one strand shown
How it was run: as §1

HSF1 = HSF1 (Homo sapiens, UniProt Q00613 1-529); conditions: protein: recombinant; tags: N-terminal GST; chain copies: 3; dsDNA, one strand shown
How it was run: as §1

SPIC = molecular target: T2, SPIC (Homo sapiens, UniProt Q8N5J4 1-248); conditions: protein: recombinant; tags: N-terminal GST; dsDNA, one strand shown
T2 sequence: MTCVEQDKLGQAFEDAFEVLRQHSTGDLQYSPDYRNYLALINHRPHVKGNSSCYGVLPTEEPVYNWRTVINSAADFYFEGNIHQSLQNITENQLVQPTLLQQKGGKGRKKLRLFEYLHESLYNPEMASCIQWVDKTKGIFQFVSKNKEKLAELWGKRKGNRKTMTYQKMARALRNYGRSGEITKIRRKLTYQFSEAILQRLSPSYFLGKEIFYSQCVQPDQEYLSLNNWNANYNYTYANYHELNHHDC
How it was run: as §1

ELF4 = ELF4 (Homo sapiens, UniProt Q99607 1-663); conditions: protein: recombinant; tags: N-terminal GST; dsDNA, one strand shown
How it was run: as §1

ELK4 = molecular target: T3, ELK4 (Homo sapiens, UniProt P28324-2 1-405); conditions: protein: recombinant; tags: N-terminal GST; dsDNA, one strand shown
T3 sequence: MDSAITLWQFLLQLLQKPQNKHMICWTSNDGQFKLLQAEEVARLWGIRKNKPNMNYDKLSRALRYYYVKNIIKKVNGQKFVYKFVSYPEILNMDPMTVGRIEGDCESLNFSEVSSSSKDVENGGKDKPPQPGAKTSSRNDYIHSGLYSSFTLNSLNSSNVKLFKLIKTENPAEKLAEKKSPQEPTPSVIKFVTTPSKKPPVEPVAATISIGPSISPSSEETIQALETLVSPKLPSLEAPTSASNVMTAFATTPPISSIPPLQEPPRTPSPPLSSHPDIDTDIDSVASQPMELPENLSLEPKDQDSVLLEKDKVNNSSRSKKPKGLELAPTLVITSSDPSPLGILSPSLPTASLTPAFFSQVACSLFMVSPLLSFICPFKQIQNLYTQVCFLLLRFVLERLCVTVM
How it was run: as §1

ETV2 = molecular target: T4, ETV2 (Homo sapiens, UniProt O00321 1-342); conditions: protein: recombinant; tags: N-terminal GST; dsDNA, one strand shown
T4 sequence: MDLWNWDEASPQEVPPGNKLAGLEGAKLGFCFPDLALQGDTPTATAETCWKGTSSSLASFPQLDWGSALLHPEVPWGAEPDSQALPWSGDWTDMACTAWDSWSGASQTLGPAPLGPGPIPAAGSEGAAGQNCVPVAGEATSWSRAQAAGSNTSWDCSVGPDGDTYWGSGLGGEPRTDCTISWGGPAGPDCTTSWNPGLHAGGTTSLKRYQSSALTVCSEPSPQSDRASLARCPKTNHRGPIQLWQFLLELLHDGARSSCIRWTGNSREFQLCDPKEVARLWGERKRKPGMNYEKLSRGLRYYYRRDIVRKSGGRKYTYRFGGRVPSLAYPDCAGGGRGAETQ
How it was run: as §1

ELF3 = molecular target: T5, ELF3 (Homo sapiens, UniProt P78545 1-371); conditions: protein: recombinant; tags: N-terminal GST; dsDNA, one strand shown
T5 sequence: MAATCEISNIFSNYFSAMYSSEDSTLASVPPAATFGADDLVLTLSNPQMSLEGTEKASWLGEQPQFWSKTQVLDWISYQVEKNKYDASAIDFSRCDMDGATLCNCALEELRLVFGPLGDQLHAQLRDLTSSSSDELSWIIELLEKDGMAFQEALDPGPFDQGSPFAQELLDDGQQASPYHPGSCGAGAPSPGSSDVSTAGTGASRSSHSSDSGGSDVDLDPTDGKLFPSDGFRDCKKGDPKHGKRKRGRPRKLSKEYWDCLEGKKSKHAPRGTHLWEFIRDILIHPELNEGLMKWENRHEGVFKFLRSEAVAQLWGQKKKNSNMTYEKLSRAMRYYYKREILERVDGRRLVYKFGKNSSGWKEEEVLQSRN
How it was run: as §1

CRX = CRX (Homo sapiens, UniProt O43186 1-299); conditions: protein: recombinant; tags: N-terminal GST; dsDNA, one strand shown
How it was run: as §1

ETV1 = ETV1 (Homo sapiens, UniProt P50549 1-477); conditions: protein: recombinant; tags: N-terminal GST; dsDNA, one strand shown
How it was run: as §1

ERF = molecular target: T6, ERF (Homo sapiens, UniProt P50548 1-548); conditions: protein: recombinant; tags: N-terminal GST; dsDNA, one strand shown
T6 sequence: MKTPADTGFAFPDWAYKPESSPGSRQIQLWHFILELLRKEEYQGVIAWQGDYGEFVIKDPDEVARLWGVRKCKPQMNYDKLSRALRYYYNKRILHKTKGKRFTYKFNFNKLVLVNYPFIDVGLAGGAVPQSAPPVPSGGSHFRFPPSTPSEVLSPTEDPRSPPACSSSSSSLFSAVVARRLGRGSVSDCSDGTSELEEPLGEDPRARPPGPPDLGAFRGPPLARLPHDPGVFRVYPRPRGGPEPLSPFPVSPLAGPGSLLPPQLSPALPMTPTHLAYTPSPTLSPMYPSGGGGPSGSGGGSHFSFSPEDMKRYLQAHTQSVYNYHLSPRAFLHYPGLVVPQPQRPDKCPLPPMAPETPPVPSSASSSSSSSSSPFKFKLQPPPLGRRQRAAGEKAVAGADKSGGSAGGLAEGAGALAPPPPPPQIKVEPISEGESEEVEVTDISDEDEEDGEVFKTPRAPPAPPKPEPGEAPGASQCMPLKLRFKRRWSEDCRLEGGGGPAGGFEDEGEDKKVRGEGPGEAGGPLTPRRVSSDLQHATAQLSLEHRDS
How it was run: as §1

ETV3L = molecular target: T7, ETV3L (Homo sapiens, UniProt Q6ZN32 1-361); conditions: protein: recombinant; tags: N-terminal GST; dsDNA, one strand shown
T7 sequence: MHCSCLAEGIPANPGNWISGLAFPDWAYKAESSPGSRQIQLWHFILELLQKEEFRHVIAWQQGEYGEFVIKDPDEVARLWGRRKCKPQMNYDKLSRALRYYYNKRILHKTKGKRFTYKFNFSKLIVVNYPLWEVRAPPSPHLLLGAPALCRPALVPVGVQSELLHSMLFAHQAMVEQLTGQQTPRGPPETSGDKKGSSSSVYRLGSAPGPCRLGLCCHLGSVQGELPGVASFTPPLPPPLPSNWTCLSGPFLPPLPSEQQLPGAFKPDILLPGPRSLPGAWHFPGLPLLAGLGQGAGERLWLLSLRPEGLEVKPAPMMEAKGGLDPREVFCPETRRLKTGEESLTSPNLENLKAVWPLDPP
How it was run: as §1

ETS2 = molecular target: T8, ETS2 (Homo sapiens, UniProt P15036 1-469); conditions: protein: recombinant; tags: N-terminal GST; dsDNA, one strand shown
T8 sequence: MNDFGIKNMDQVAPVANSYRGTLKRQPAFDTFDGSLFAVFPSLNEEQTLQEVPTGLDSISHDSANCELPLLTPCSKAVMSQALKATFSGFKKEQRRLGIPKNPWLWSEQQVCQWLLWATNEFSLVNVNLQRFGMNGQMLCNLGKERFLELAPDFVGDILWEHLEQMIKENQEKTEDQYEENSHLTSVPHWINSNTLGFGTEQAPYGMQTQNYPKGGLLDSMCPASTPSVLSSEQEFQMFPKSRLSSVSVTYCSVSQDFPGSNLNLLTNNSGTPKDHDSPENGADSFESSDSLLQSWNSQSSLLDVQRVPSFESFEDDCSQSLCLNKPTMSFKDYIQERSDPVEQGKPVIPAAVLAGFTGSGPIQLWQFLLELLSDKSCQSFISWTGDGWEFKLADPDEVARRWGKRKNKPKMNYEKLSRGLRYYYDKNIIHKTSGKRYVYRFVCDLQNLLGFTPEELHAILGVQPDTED
How it was run: as §1

SPDEF = molecular target: T9, SPDEF (Homo sapiens, UniProt O95238 1-335); conditions: protein: recombinant; tags: N-terminal GST; dsDNA, one strand shown
T9 sequence: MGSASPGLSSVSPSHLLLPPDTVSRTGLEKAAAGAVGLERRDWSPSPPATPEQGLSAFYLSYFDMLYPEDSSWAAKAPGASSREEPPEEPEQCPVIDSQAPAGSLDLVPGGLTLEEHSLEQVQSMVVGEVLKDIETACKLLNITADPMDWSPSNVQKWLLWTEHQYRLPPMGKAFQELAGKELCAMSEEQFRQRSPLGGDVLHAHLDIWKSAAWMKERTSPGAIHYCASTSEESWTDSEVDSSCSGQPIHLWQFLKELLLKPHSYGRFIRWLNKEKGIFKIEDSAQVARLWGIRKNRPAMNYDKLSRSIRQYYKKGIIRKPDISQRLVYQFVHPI
How it was run: as §1

ETV7 = molecular target: T10, ETV7 (Homo sapiens, UniProt Q9Y603 1-341); conditions: protein: recombinant; tags: N-terminal GST; dsDNA, one strand shown
T10 sequence: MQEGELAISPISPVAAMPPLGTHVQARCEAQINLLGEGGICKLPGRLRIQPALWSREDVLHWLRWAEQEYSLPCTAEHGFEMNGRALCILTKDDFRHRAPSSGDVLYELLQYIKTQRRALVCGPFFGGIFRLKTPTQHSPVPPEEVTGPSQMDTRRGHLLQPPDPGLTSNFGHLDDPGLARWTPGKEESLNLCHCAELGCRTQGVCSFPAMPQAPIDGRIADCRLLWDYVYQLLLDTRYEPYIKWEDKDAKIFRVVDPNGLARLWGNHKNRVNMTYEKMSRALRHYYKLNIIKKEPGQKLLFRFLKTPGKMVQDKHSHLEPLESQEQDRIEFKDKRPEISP
How it was run: as §1

ELF5 = molecular target: T11, ELF5 (Homo sapiens, UniProt Q9UKW6-2 1-255); conditions: protein: recombinant; tags: N-terminal GST; dsDNA, one strand shown
T11 sequence: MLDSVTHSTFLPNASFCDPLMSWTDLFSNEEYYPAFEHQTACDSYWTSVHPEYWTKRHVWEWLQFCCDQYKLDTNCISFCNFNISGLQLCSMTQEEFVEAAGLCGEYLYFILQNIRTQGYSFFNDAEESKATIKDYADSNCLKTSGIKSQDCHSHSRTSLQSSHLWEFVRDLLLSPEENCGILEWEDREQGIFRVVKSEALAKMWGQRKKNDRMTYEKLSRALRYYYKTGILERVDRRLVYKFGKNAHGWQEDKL
How it was run: as §1

ETV3 = molecular target: T12, ETV3 (Homo sapiens, UniProt P41162-2 1-143); conditions: protein: recombinant; tags: N-terminal GST; dsDNA, one strand shown
T12 sequence: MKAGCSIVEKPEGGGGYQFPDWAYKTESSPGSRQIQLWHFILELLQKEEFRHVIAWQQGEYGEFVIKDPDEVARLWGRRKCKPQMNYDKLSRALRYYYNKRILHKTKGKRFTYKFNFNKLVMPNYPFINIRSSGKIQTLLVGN
How it was run: as §1

ETV6 = ETV6 (Homo sapiens, UniProt P41212 1-452); conditions: protein: recombinant; tags: N-terminal GST; dsDNA, one strand shown
How it was run: as §1

Sequence of ETV1 (P50549 whole entry): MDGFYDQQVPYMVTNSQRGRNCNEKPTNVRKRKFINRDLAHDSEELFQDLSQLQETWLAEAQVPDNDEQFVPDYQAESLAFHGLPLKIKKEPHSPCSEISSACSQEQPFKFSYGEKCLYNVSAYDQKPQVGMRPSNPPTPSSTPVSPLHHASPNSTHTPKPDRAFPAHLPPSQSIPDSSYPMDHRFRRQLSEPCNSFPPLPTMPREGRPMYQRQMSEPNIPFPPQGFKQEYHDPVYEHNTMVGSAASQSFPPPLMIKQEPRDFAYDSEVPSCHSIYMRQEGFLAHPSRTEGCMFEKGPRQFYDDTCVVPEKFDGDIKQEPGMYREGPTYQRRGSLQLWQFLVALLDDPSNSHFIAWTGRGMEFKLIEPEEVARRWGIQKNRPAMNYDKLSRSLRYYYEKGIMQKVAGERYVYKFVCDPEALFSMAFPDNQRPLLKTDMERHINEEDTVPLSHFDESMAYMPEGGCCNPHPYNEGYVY
Sequence of ETV6 (P41212 whole entry): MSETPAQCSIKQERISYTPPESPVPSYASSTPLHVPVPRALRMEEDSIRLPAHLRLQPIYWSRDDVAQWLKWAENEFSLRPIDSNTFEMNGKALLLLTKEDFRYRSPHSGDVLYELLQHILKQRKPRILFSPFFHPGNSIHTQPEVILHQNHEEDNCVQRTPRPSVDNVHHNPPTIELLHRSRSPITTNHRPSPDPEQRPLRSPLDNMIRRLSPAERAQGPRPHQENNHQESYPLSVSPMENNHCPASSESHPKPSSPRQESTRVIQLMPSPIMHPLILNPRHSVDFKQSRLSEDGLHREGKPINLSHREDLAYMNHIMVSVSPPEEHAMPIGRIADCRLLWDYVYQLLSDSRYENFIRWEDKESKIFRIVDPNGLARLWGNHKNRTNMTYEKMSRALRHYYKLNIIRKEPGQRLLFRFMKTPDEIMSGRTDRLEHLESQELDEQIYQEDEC
Sequence of HSF1 (Q00613 whole entry): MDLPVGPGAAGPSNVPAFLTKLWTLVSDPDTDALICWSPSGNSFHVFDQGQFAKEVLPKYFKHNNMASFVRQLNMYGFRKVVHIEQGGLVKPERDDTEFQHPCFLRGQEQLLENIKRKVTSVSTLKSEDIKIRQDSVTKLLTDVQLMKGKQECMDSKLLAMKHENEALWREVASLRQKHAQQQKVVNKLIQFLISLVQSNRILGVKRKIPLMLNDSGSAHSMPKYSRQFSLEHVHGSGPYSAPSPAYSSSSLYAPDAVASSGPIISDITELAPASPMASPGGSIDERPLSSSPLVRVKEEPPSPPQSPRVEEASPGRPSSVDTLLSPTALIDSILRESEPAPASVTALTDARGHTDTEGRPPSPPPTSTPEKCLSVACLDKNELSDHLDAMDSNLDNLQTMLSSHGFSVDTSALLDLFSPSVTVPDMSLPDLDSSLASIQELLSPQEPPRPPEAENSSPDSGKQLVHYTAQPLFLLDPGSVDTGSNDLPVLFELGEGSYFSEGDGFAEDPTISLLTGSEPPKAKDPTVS
Sequence of ETV5 (P41161 whole entry): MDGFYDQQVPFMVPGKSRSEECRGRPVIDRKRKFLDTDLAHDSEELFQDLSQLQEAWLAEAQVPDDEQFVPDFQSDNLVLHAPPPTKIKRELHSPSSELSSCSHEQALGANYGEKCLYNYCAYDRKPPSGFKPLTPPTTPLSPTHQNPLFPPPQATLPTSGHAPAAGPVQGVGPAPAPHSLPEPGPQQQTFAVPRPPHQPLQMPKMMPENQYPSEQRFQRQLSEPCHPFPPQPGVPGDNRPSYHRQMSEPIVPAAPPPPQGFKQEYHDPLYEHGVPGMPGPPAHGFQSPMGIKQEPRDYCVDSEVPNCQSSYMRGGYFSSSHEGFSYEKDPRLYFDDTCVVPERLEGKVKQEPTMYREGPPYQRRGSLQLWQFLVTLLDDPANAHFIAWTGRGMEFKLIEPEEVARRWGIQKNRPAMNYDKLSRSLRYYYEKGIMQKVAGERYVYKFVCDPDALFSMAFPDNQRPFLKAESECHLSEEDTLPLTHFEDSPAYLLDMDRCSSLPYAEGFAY
Sequence of CRX (O43186 whole entry): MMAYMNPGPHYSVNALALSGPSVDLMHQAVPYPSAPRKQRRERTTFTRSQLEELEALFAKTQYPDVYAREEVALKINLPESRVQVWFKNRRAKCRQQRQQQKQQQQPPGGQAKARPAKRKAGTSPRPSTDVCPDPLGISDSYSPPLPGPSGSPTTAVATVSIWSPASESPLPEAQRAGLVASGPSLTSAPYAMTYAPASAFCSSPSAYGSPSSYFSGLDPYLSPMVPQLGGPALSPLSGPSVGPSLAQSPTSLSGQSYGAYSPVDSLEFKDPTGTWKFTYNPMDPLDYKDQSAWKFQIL
Sequence of ELF4 (Q99607 whole entry): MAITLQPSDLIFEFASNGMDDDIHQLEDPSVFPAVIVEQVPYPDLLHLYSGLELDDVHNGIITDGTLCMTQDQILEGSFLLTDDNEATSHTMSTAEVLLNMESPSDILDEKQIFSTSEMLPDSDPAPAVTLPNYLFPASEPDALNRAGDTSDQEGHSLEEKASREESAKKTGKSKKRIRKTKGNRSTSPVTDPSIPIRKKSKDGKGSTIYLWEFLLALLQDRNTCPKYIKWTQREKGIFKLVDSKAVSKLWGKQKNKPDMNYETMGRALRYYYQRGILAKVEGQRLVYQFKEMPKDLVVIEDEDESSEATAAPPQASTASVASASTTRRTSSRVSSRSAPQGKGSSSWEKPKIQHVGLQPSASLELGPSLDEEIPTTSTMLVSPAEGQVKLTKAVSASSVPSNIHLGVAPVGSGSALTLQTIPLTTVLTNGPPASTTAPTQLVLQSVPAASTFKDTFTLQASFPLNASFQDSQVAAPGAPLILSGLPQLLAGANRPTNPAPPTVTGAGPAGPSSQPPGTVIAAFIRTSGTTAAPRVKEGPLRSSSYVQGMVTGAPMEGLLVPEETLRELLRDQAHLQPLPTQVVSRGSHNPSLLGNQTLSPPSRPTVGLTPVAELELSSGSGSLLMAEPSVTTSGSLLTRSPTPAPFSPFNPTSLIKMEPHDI

Sequence	binding signal (FEV)	binding signal (ETV5)	binding signal (HSF1)	binding signal (SPIC)	binding signal (ELF4)	binding signal (ELK4)	binding signal (ETV2)	binding signal (ELF3)	binding signal (CRX)	binding signal (ETV1)	binding signal (ERF)	binding signal (ETV3L)	binding signal (ETS2)	binding signal (SPDEF)	binding signal (ETV7)	binding signal (ELF5)	binding signal (ETV3)	binding signal (ETV6)
ACTTCT	1.4 fold enrichment (6-mer frequency, TF over GST control)	1.45 fold enrichment (6-mer frequency, TF over GST control)	2.1 fold enrichment (6-mer frequency, TF over GST control)	1.47 fold enrichment (6-mer frequency, TF over GST control)	1.49 fold enrichment (6-mer frequency, TF over GST control)	1.83 fold enrichment (6-mer frequency, TF over GST control)	1.37 fold enrichment (6-mer frequency, TF over GST control)	1.45 fold enrichment (6-mer frequency, TF over GST control)	1.55 fold enrichment (6-mer frequency, TF over GST control)	1.47 fold enrichment (6-mer frequency, TF over GST control)	1.35 fold enrichment (6-mer frequency, TF over GST control)	1.65 fold enrichment (6-mer frequency, TF over GST control)	1.4 fold enrichment (6-mer frequency, TF over GST control)	1.21 fold enrichment (6-mer frequency, TF over GST control)	1.5 fold enrichment (6-mer frequency, TF over GST control)	1.58 fold enrichment (6-mer frequency, TF over GST control)	1.36 fold enrichment (6-mer frequency, TF over GST control)	1.58 fold enrichment (6-mer frequency, TF over GST control)
CACTAA	1.12 fold enrichment (6-mer frequency, TF over GST control)	1.13 fold enrichment (6-mer frequency, TF over GST control)	1.29 fold enrichment (6-mer frequency, TF over GST control)	1.25 fold enrichment (6-mer frequency, TF over GST control)	1.2 fold enrichment (6-mer frequency, TF over GST control)	1.2 fold enrichment (6-mer frequency, TF over GST control)	1.2 fold enrichment (6-mer frequency, TF over GST control)	1.3 fold enrichment (6-mer frequency, TF over GST control)	1.67 fold enrichment (6-mer frequency, TF over GST control)	1.12 fold enrichment (6-mer frequency, TF over GST control)	1.21 fold enrichment (6-mer frequency, TF over GST control)	1.28 fold enrichment (6-mer frequency, TF over GST control)	1.18 fold enrichment (6-mer frequency, TF over GST control)	1.15 fold enrichment (6-mer frequency, TF over GST control)	1.19 fold enrichment (6-mer frequency, TF over GST control)	1.14 fold enrichment (6-mer frequency, TF over GST control)	1.07 fold enrichment (6-mer frequency, TF over GST control)	1.12 fold enrichment (6-mer frequency, TF over GST control)
